# According to PubChem BioAssay (NCI):
# This is part of a sample that, as a whole, favours compounds with a hit. Of some 79,000 tested, about 15% had one in any assay. Unmarked numbers belong to inactive results. The source made the active and inactive calls. No stated cut-off is given here; in the data, active means growth inhibition above about 70%; inactive means the rest.
# Experiments:
# [1] = NCI Yeast Anticancer Drug Screen. Data for the rad52 strain (AID 147);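 further: 0% = growth of vehicle-treated control cultures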; details: S. cerevisiae rad52 mutant growth inhibition, active compounds read high
# How it was run: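 Growth of repair-deficient yeast cells was compared between compound-treated and vehicle-treated cultures to give percent inhibition.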
# [2] = NCI Yeast Anticancer Drug Screen. Data for the wt1 strain (AID 149);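 further: 0% = growth of vehicle-treated wt1 cultures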; details: S. cerevisiae wt1 strain (SPY 50644) growth inhibition, active compounds read high
# How it was run: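 Measured: growth of wt1 yeast under compound versus vehicle treatment, reported as inhibition.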
# [3] = NCI Yeast Anticancer Drug Screen. Data for the rad50EPP+ strain (AID 151);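 further: 0% = growth of vehicle-treated control cultures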; details: S. cerevisiae rad50 mutant strain, active compounds read high
# How it was run: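 Measured: growth inhibition of rad50EPP+ yeast. Reference: vehicle-treated controls. Screen uses strains with defined genetic alterations in DNA damage repair or cell cycle control.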
# [4] = NCI Yeast Anticancer Drug Screen. Data for the mgt1 strain (AID 153); details: S. cerevisiae mgt1 mutant growth inhibition, active compounds read high
# How it was run: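 Compounds were applied to mgt1 mutant yeast, and growth was then compared against vehicle-treated control cultures to give percent inhibition.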
# [5] = NCI Yeast Anticancer Drug Screen. Data for the rad50 strain (AID 155);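 further: 0% = growth of vehicle-only cultures of the same strain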; details: S. cerevisiae rad50 strain growth inhibition, active compounds read high
# How it was run: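 Growth of the mutant yeast was measured after compound exposure and referenced to vehicle-treated cultures.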
# [6] = NCI Yeast Anticancer Drug Screen. Data for the mec2-1 strain (AID 157); details: S. cerevisiae mec2-1 strain, active compounds read high
# How it was run: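 Compounds were applied to mec2-1 yeast cells. Their growth was then compared with that of vehicle-treated cultures to give growth inhibition.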
# [7] = NCI Yeast Anticancer Drug Screen. Data for the sgs1 mgt1 strain (AID 161);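 further: 0% = growth of cultures given vehicle only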; details: S. cerevisiae sgs1 mgt1 strain, active compounds read high
# How it was run: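 Percent growth inhibition was derived by comparing compound-exposed mutant yeast with vehicle-exposed cultures. The strain carries alterations in DNA damage repair.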
# [8] = NCI Yeast Anticancer Drug Screen. Data for the CLN2oe strain (AID 163);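 further: 0% = growth of vehicle-only control cultures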; details: S. cerevisiae CLN2oe strain, active compounds read high
# How it was run: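 Cells of an engineered yeast line with disturbed cell-cycle regulation are treated with compound. Inhibition of growth is then calculated relative to the vehicle-treated reference.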
# [9] = NCI Yeast Anticancer Drug Screen. Data for the cln2 rad14 strain (AID 165);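 further: 0% = growth equal to vehicle treated cultures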; details: S. cerevisiae cln2 rad14 strain, active compounds read high
# How it was run: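 Strain: cln2 rad14 yeast, altered in cell cycle control and DNA damage repair. Read-out: growth inhibition vs vehicle.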
# [10] = NCI Yeast Anticancer Drug Screen. Data for the bub3 strain (AID 167); details: S. cerevisiae bub3 mutant strain, active compounds read high
# How it was run: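 Whole-cell yeast assay. The mutant strain was incubated with compounds, and growth inhibition was determined by comparison with vehicle-treated cells.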
# [11] = NCI Yeast Anticancer Drug Screen. Data for the wt2 strain (AID 169);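 further: 0% = growth of vehicle-treated yeast cultures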; details: S. cerevisiae wt2 strain growth inhibition, active compounds read high
# How it was run: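 Growth of compound-treated yeast is measured and expressed as inhibition relative to vehicle-only controls.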
# [12] = NCI Yeast Anticancer Drug Screen. Data for the mlh1 strain (AID 171);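 further: 0% = growth of vehicle-treated control cultures of the same strain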; details: S. cerevisiae mlh1 strain growth inhibition, active compounds read high
# How it was run: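 Test agents were incubated with yeast bearing a defined DNA damage repair or cell cycle control alteration; values are growth inhibition normalised to vehicle-treated cultures.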
# [13] = NCI Yeast Anticancer Drug Screen. Data for the mlh1 rad18 strain (AID 175); details: S. cerevisiae mlh1 rad18 strain growth inhibition, active compounds read high
# How it was run: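 A repair-deficient yeast strain is exposed to test compound, and growth is scored relative to vehicle-treated controls.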
# [14] = NCI Yeast Anticancer Drug Screen. Data for the rad18 strain (AID 177); details: S. cerevisiae rad18 mutant growth inhibition, active compounds read high
# How it was run: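 DNA-repair-defective yeast; compound treatment; growth inhibition scored against vehicle.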
# [15] = at 5.0 µM (retest, dose inferred, filed as 0.5)
# [16] = at 50.0 µM (retest, dose inferred, filed as 5.0)
smiles,measurement,setting,value
C=C1CC(Cn2cc(Br)c(=O)[nH]c2=O)(c2ccc(-c3ccccc3)cc2)OC1=O (stereo not drawn),growth inhibition,[1]; at 1.2 µM,2%
same,growth inhibition,[1]; at 3.7 µM,13%
same,growth inhibition,[1]; at 11.0 µM,21%
same,growth inhibition,[1]; at 33.0 µM,41%
same,growth inhibition,[1]; at 100.0 µM,93% (active)
same,growth inhibition,[2]; at 1.2 µM,1%
same,growth inhibition,[2]; at 3.7 µM,6%
same,growth inhibition,[2]; at 11.0 µM,15%
same,growth inhibition,[2]; at 33.0 µM,26%
same,growth inhibition,[2]; at 100.0 µM,83% (active)
same,growth inhibition,[3]; at 1.2 µM,-4%
same,growth inhibition,[3]; at 3.7 µM,-5%
same,growth inhibition,[3]; at 11.0 µM,3%
same,growth inhibition,[3]; at 33.0 µM,9%
same,growth inhibition,[3]; at 100.0 µM,16%
same,growth inhibition,[4]; at 1.2 µM,0%
same,growth inhibition,[4]; at 3.7 µM,9%
same,growth inhibition,[4]; at 11.0 µM,29%
same,growth inhibition,[4]; at 33.0 µM,55%
same,growth inhibition,[4]; at 100.0 µM,94% (active)
same,growth inhibition,[5]; at 1.2 µM,3%
same,growth inhibition,[5]; at 3.7 µM,7%
same,growth inhibition,[5]; [15],8%
same,growth inhibition,[5]; at 11.0 µM,17%
same,growth inhibition,[5]; at 33.0 µM,36%
same,growth inhibition,[5]; [16],98% (active)
same,growth inhibition,[5]; at 50.0 µM,98.3% (active)
same,growth inhibition,[5]; at 100.0 µM,92% (active)
same,growth inhibition,[6]; at 1.2 µM,5%
same,growth inhibition,[6]; at 3.7 µM,15%
same,growth inhibition,[6]; [15],21%
same,growth inhibition,[6]; at 11.0 µM,40%
same,growth inhibition,[6]; at 33.0 µM,57%
same,growth inhibition,[6]; [16],98% (active)
same,growth inhibition,[6]; at 50.0 µM,98.4% (active)
same,growth inhibition,[6]; at 100.0 µM,93% (active)
same,growth inhibition,[7]; [15],30%
same,growth inhibition,[7]; [16],87% (active)
same,growth inhibition,[7]; at 50.0 µM,97.3% (active)
same,growth inhibition,[8]; at 1.2 µM,-2%
same,growth inhibition,[8]; at 3.7 µM,-5%
same,growth inhibition,[8]; at 11.0 µM,10%
same,growth inhibition,[8]; at 33.0 µM,21%
same,growth inhibition,[8]; at 100.0 µM,96% (active)
same,growth inhibition,[9]; [15],23%
same,growth inhibition,[9]; [16],99% (active)
same,growth inhibition,[9]; at 50.0 µM,97.8% (active)
same,growth inhibition,[10]; at 1.2 µM,-1%
same,growth inhibition,[10]; at 3.7 µM,1%
same,growth inhibition,[10]; [15],10%
same,growth inhibition,[10]; at 11.0 µM,25%
same,growth inhibition,[10]; at 33.0 µM,53%
same,growth inhibition,[10]; [16],99% (active)
same,growth inhibition,[10]; at 50.0 µM,98.2% (active)
same,growth inhibition,[10]; at 100.0 µM,92% (active)
same,growth inhibition,[11]; at 1.2 µM,2%
same,growth inhibition,[11]; at 3.7 µM,10%
same,growth inhibition,[11]; at 11.0 µM,16%
same,growth inhibition,[11]; at 33.0 µM,29%
same,growth inhibition,[11]; at 100.0 µM,92% (active)
same,growth inhibition,[12]; at 1.2 µM,2%
same,growth inhibition,[12]; at 3.7 µM,10%
same,growth inhibition,[12]; at 11.0 µM,28%
same,growth inhibition,[12]; at 33.0 µM,41%
same,growth inhibition,[12]; at 100.0 µM,94% (active)
same,growth inhibition,[13]; [15],68%
same,growth inhibition,[13]; [16],99% (active)
same,growth inhibition,[13]; at 50.0 µM,97.2% (active)
same,growth inhibition,[14]; at 1.2 µM,4%
same,growth inhibition,[14]; at 3.7 µM,10%
same,growth inhibition,[14]; at 11.0 µM,10%
same,growth inhibition,[14]; at 33.0 µM,43%
same,growth inhibition,[14]; at 100.0 µM,95% (active)
